# In the supplement of paper PMC11732987, “Enantioselective OTUD7B fragment discovery through chemoproteomics screening and high-throughput optimisation” (Communications Chemistry, 2025):
# A number with no mark means an inactive call.
# Columns and labels:
# Test in all cases: log2 ratio of Biotin-Ahx-Ub-VS probe labelling (fragment/DMSO); higher = less target engagement (more negative = stronger competition), active = hit call of the paper (q ≤ 0.05, log2 ratio ≤ -1)
# Conditions in all cases: compound concentration: 200 uM; treatment time: 3 h
# OTUD6B = molecular target: T1, OTUD6B (UniProt Q8N6M0)
# T1 sequence (whole entry): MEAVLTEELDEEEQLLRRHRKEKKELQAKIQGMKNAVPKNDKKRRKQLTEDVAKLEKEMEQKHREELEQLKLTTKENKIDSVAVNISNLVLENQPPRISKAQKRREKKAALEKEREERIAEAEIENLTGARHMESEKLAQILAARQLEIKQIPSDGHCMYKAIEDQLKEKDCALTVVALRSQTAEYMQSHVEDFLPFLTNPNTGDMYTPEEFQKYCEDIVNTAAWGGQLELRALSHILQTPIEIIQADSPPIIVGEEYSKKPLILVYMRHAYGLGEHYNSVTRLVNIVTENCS
# Procedure, shortened: (§1)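 Each value is an average log2 ratio of fragment to vehicle, tested by unpaired t-test. The underlying Spectronaut label-free quantities were global-median-normalised, and only proteins with ≥2 unique peptides were included. Triplicate HEK293T lysate samples (495 µg) were exposed to fragment at 200 µM or vehicle for 3 h, then to Biotin-Ahx-Ub-VS at 0.5 µM final for 1 h, before NeutrAvidin enrichment of labelled DUBs, LysC and trypsin digestion, and diaPASEF LC-MS/MS.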
# OTUD7B = molecular target: T2, OTUD7B (UniProt Q6GQQ9)
# T2 sequence (whole entry): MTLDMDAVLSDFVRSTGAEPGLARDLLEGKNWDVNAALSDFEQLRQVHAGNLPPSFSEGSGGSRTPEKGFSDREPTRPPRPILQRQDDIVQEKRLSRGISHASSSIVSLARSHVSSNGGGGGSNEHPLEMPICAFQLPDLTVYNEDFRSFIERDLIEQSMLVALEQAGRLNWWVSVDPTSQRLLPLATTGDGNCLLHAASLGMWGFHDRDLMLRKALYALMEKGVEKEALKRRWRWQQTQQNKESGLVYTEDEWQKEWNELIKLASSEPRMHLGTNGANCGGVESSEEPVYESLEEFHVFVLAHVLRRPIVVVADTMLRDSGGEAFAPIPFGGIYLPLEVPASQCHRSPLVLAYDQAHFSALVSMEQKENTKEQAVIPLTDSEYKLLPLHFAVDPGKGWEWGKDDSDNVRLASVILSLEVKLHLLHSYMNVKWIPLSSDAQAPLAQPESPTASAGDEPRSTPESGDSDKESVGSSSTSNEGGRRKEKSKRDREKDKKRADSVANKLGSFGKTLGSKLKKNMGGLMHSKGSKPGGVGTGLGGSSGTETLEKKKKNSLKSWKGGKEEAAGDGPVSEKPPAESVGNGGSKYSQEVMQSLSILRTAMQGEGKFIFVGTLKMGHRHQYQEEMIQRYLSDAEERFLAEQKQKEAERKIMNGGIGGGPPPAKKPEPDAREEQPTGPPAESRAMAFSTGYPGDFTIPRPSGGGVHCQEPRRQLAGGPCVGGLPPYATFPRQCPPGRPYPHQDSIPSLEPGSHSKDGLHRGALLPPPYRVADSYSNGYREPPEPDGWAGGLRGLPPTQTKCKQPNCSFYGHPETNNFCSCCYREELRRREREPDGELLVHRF
# Procedure, shortened: as §1
# PRPF8 = PRPF8 (UniProt Q6P2Q9)
# Procedure, shortened: as §1
# PSMD7 = molecular target: T3, PSMD7 (UniProt P51665)
# T3 sequence (whole entry): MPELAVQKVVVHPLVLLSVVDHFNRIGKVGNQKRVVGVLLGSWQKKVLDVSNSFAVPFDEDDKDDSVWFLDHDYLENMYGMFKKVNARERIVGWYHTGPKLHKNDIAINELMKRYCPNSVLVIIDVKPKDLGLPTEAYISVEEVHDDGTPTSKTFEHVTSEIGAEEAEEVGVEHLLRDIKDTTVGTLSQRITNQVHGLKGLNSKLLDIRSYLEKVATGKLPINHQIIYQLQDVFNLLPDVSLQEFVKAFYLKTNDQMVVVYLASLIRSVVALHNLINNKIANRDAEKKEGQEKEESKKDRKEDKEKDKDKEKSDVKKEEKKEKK
# Procedure, shortened: as §1
# UCHL1 = UCHL1 (UniProt P09936)
# Procedure, shortened: as §1
# UCHL3 = molecular target: T4, UCHL3 (UniProt P15374)
# T4 sequence (whole entry): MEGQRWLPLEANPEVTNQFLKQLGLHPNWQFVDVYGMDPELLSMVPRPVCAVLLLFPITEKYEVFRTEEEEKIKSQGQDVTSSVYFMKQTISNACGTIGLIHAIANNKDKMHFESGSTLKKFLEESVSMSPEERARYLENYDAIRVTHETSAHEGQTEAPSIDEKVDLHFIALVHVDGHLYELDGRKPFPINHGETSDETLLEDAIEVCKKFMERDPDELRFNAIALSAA
# Procedure, shortened: as §1
# UCHL5 = molecular target: T5, UCHL5 (UniProt Q9Y5K5)
# T5 sequence (whole entry): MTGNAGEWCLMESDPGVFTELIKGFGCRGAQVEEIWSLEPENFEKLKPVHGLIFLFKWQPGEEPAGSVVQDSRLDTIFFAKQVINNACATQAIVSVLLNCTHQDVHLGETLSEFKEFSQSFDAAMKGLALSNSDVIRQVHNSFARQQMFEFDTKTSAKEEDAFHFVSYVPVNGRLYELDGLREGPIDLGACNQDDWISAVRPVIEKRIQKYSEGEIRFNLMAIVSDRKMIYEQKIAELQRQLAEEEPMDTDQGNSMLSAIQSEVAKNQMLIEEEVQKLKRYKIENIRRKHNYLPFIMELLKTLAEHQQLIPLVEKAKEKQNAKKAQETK
# Procedure, shortened: as §1
# USP10 = USP10 (UniProt Q14694)
# Procedure, shortened: as §1
# USP15 = molecular target: T6, USP15 (UniProt Q9Y4E8)
# T6 sequence (whole entry): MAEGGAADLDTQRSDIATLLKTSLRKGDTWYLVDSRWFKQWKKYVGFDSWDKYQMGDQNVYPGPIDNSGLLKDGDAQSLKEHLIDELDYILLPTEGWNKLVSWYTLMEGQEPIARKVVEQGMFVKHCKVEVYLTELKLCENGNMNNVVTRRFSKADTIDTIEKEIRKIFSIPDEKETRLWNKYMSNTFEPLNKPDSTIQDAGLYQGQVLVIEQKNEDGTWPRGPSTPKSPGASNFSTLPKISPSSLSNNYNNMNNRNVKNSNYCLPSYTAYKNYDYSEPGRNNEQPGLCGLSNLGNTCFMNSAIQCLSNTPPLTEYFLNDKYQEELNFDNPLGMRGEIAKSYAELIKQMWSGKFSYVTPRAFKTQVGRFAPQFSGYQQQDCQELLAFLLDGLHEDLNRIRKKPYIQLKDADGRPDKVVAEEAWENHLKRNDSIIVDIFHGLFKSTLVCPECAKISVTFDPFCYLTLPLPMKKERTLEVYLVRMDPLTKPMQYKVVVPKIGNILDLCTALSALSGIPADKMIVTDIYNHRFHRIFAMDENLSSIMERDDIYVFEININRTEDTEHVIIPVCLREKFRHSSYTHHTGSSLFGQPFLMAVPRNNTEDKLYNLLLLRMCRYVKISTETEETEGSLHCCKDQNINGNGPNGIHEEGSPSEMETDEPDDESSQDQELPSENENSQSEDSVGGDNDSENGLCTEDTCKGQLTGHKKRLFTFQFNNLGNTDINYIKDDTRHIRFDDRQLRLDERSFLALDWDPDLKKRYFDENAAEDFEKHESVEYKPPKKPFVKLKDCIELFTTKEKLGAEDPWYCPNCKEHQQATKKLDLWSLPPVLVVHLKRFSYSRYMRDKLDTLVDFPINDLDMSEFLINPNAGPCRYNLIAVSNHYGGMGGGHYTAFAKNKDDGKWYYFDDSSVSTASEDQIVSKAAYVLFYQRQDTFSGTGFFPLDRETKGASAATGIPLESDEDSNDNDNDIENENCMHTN
# Procedure, shortened: as §1
# USP16 = USP16 (UniProt Q9Y5T5)
# Procedure, shortened: as §1
# Chain of USP16 (Q9Y5T5 whole entry, looked up): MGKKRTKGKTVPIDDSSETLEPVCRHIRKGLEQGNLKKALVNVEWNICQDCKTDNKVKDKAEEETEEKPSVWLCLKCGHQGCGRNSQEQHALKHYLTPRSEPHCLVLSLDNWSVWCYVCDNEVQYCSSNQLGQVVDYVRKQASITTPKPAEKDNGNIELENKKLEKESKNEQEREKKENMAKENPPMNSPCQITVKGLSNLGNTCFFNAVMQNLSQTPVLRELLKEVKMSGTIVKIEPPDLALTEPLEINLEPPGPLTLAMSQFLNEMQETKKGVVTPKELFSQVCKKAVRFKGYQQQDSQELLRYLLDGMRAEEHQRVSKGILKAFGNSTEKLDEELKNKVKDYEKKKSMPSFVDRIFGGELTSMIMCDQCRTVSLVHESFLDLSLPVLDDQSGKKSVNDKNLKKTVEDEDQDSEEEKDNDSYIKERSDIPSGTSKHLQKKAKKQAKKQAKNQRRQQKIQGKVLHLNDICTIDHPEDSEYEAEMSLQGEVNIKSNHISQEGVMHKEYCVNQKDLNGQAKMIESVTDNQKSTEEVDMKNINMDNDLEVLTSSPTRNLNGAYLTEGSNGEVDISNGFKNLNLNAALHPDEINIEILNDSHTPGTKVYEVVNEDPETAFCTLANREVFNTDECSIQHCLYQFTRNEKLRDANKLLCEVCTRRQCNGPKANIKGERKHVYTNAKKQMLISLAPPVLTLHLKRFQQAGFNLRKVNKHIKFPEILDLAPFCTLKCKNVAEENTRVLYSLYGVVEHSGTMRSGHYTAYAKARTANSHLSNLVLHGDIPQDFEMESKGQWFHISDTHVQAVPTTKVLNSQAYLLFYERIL
# Chain of UCHL1 (P09936 whole entry, looked up): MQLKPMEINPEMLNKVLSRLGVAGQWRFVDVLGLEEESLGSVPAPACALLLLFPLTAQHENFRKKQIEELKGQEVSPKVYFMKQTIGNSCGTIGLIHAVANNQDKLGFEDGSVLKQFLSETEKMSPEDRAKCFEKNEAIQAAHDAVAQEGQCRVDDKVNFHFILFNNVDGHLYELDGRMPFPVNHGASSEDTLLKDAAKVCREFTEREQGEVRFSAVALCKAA
# Chain of USP10 (Q14694 whole entry): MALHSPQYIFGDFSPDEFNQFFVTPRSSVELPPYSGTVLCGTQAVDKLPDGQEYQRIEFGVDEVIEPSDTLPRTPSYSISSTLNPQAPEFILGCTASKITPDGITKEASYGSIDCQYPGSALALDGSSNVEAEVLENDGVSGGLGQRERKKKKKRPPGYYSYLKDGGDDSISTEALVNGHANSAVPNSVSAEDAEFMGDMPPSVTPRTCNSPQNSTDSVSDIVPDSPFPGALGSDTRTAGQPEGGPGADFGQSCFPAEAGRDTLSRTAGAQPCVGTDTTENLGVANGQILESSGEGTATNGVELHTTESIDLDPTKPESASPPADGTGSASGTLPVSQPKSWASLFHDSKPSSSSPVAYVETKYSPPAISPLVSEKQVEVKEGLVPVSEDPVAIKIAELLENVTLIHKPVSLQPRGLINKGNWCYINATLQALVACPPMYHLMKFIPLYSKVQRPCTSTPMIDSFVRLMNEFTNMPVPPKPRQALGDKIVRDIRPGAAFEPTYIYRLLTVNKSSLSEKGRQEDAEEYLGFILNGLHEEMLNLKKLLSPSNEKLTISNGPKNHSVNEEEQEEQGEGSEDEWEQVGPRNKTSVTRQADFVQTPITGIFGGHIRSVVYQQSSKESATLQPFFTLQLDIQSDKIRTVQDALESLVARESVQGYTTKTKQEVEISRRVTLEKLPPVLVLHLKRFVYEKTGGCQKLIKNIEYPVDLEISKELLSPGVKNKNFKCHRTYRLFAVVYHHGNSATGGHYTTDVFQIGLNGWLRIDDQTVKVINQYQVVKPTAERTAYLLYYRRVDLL
compound,measurement,setting,value
O=C(CCl)Nc1cc(Cl)ccc1C(=O)O,log2 ratio of Biotin-Ahx-Ub-VS probe labelling,OTUD6B,0.133
same,log2 ratio of Biotin-Ahx-Ub-VS probe labelling,OTUD7B,-0.0733
same,log2 ratio of Biotin-Ahx-Ub-VS probe labelling,PRPF8,-0.2
same,log2 ratio of Biotin-Ahx-Ub-VS probe labelling,PSMD7,-0.0699
same,log2 ratio of Biotin-Ahx-Ub-VS probe labelling,UCHL1,-1.38 (active)
same,log2 ratio of Biotin-Ahx-Ub-VS probe labelling,UCHL3,0.231
same,log2 ratio of Biotin-Ahx-Ub-VS probe labelling,UCHL5,-0.0926
same,log2 ratio of Biotin-Ahx-Ub-VS probe labelling,USP10,-0.101
same,log2 ratio of Biotin-Ahx-Ub-VS probe labelling,USP15,-0.15
same,log2 ratio of Biotin-Ahx-Ub-VS probe labelling,USP16,-0.669
